Results on 40 molecules are retold here after PubChem BioAssay (NCI).

This is part of a sample that, as a whole, favours compounds with a hit. Of some 79,000 tested, about 15% had one in any assay. Unmarked numbers belong to inactive results. Active and inactive are the calls of the source. Rule as the data show it: active = growth inhibition above about 70%; inactive = the rest.

This assay in a line: NCI Yeast Anticancer Drug Screen. Data for the bub3 strain (AID 167). The note with it: S. cerevisiae bub3 mutant strain, at 50.0 µM, hits give high values. The gist of the method: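 Inhibition values come from growth of compound-treated mutant yeast normalised to vehicle-treated controls.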
With `CCN(/N=C1\CC2C=CCN(C2)C(=O)Cc2c1[nH]c1ccccc21)S(=O)(=O)c1ccc(C)cc1` (stereo not given), the growth inhibition was 20.5%.

With `O=C(O)C1CCCCC1C(=O)O.[NH-]C1CCC1.[NH2-].[Pt+2]` (stereo not given), the growth inhibition is 99% (active).

Regarding `COC(=O)CCCN1C(=O)c2ccccc2C1=O`, the growth inhibition is 5.6%.

Consider `COC(=O)N/N=C/c1ccc(NC(C)=O)cc1`, for which the growth inhibition is -4.95%.

With `O=C1c2cc(Cl)ccc2OCC1Cl` (stereo not given), the growth inhibition was 18.7%.

For `O=C1C(Cl)N(c2ccc(Cl)cc2Cl)C1c1c[nH]c2ccccc12` (stereo not given), the growth inhibition was 2.95%.

`CCOC(=O)CNc1nnnn1C1OC(CO)C(O)C1O` (stereo not given): the growth inhibition was -12%.

Regarding `Cc1cc(-c2ccccc2)c(C#N)c(=O)[nH]1`, the growth inhibition is 3.65%.

Consider `COc1ccc(C(=O)N/N=C/c2ccccc2)cc1`, for which the growth inhibition was 2.6%.

Turning to `CCCC=NCCCC`, the growth inhibition is -30%.

Turning to `CCOP(=O)(OCC)/C(C#N)=C\c1ccc(N(C)C)cc1`, the growth inhibition is 6.35%.

Turning to `Nc1ccc(Cl)cc1[N+](=O)[O-]`, the growth inhibition was -3.9%.

As for `C[C@@]12C[C@@H](c3ccccc3O1)N1CCCSC1=N2`, the growth inhibition is -9.8%.

With `c1ccc2c(C3CO3)c3ccc4ccccc4c3cc2c1` (stereo not given), the growth inhibition was 99.2% (active).

Take `Cc1cccc(C)c1NC(=O)C(=O)Cc1nc2ccccc2s1`: the growth inhibition is -30.5%.

Consider `CC(=O)[C@@]1(O)CC[C@H]2[C@@H]3C[C@H](C)C4=CC(=O)CC[C@]4(C)[C@H]3[C@@H](O)C[C@@]21C`, for which the growth inhibition was 12.7%.

Consider `C#[N+]CCOP(=O)(OCC1OC(n2cc(C)c(=O)[nH]c2=O)CC1N=[N+]=[N-])O[C@H]1CC[C@@]2(C)C(=CC[C@H]3[C@@H]4CC[C@H](C(C)CCCC(C)C)[C@@]4(C)CC[C@@H]32)C1` (stereo not given in full), for which the growth inhibition is -0.35%.

Turning to `COc1c(OCC(O)CN2CCCCC2)c2c(C)coc2c2ccoc12` (stereo not given), the growth inhibition was 4.15%.

As to `O=C(CCN1CCOCC1)Nc1ccc(F)cc1F`, the growth inhibition was -36.5%.

On to `CC(C)(Oc1ccc2c(=O)cc(-c3ccc(Cl)cc3)oc2c1)C(=O)Nc1c(Cl)cccc1Cl`, for which the growth inhibition was 2.75%.

As to `COc1ccc(C2=C(Cl)c3cc(OC)c(OC)cc3C2Cl)cc1OC` (stereo not given), the growth inhibition was -6.15%.

`CC(=O)Oc1cccc2ccccc12`: the growth inhibition is -36.8%.

As to `O=C(Nc1cccc(O)c1)OC1CCCCC1`, the growth inhibition is 34%.

As for `O=C(c1ccco1)N(C(=S)N1CCN(c2ccccc2)CC1)C1CCCCC1`, the growth inhibition is 24.4%.

As to `CS/C(c1ccccc1)=[N+](/C)[O-]`, the growth inhibition was 24.6%.

As for `CCN(CC)c1ccccc1S(=O)(=O)O`, the growth inhibition is -6.85%.

Regarding `Clc1ccc(/C=C/c2nc3ccccc3s2)cc1Cl`, the growth inhibition is 27.2%.

Consider `O=C(O)/C=C\c1cc2c(cc1[N+](=O)[O-])OCO2`, for which the growth inhibition was 14.6%.

For `CCN(Cc1cc(Nc2ccnc3cc(Cl)ccc23)ccc1O)C(=O)N1CCN(C)CC1`, the growth inhibition was -7.55%.

For `C(=C\c1ccccn1)/c1ccc(/C=C/c2ccccn2)cc1`, the growth inhibition was 3.25%.

For `COC(=O)c1nc2c(N)nc(-c3ccccc3)nc2nc1N`, the growth inhibition is -16.6%.

For `O=C=Nc1ccc(Cc2ccc(N=C=O)cc2)cc1` (tested in a mixture with another compound), the growth inhibition is -0.5%.

Take `Cc1ccccc1N(CC1CO1)CC1CO1` (stereo not given): the growth inhibition was -0.8%.

On to `COc1cc2c3c(c1)SC(C)C(=O)N3CCN2` (stereo not given), for which the growth inhibition was -3.5%.

Consider `Cc1cccc(N=C(Nc2cccc(C)n2)Nc2cccc(C)n2)n1`, for which the growth inhibition was 25.9%.

On to `CCOC(=O)COc1cc2c(cc1C(C)c1cc(OC)c(OC)c(OC)c1)OCO2` (stereo not given), for which the growth inhibition is 34%.

In the case of `O=C(N/C(=C\c1ccccc1[N+](=O)[O-])c1nc2ccccc2[nH]1)c1ccccc1`, the growth inhibition is 6.85%.

With `Oc1ccc(C=NCCN=Cc2ccc(O)cc2)cc1`, the growth inhibition is 5.1%.

Take `NC(=O)NC(c1ccc(O)cc1)c1cc2c(cc1O)OCO2` (stereo not given): the growth inhibition was 5.75%.

With `C/C(=N/C(=O)NN)c1ccc(Cl)cc1`, the growth inhibition is 37.2%.
